Compound activity deposited in PubChem BioAssay by National Center for Advancing Translational Sciences (NCATS).
VACV Venus inh = vaccinia inhibition (Venus reporter). Potency, µM (series often up to 36.5 µM), inactives show at the top dose activity change, negative = inhibition, actives largely listed as inhibitors. AID 720580. 330,000 tested, 0.46% active. Vaccinia virus Venus reporter expression, fluorescence; calls by dose curve; tested in A549 cells; note: potency is the fitted concentration of half-maximal effect; % is set by controls: 0 for no effect and ±100 for the full control effect; nearly all actives have a fitted effect of over 30% in size
VACV mCherry inh = inhibitors of vaccinia virus infection (mCherry reporter signal). Vaccinia virus mCherry reporter infection, fluorescence. Potency, µM (titrated, usually from 36.5 µM), for the others: at the top dose activity change, negative = inhibition, most hits filed as inhibitors. 310,000 tested, 0.63% active; calls by dose curve; tested in A549 cells; note: potency is the fitted concentration of half-maximal effect; % is set by controls: 0 for no effect and ±100 for the full control effect; nearly all actives have a fitted effect of over 35% in size
Shiga toxin inh = inhibitors of Shiga toxin in Vero cells | Vero cells, Shiga toxin protein synthesis inhibition reporter | inhibition, % at 38.7 µM | 290,000 tested, 9.2% active; in the data active = inhibition mostly above about 28%, no sharp cut-off; inactive = mostly below about 43%; note: 0% is about no effect
Lassa entry inh = inhibitors of Lassa virus binding or cell entry; AID 540256; Potency, µM (doses to about 37.9 µM), for the others: at the highest dose activity change, negative = inhibition, hits mostly inhibitors; 300,000 tested, 1.2% active; Lassa virus pseudotype entry inhibition, cell reporter; calls by dose curve; tested in HEK293 cells; note: potency is the fitted concentration of half-maximal effect; % is set by controls: 0 for no effect and ±100 for the full control effect; nearly all actives have a fitted effect of over 50% in size
MARV entry inh = blocks Marburg virus binding to or entry into cells; AID 540276; Marburg virus pseudotyped entry inhibition, cell reporter; Potency, µM (highest dose often 37.8 µM), for inactives: top-dose activity change, negative = inhibition, usual class: inhibitors; 300,000 tested, 1.8% active; calls by dose curve; tested in HEK293 cells; note: potency is the fitted concentration of half-maximal effect; % is set by controls: 0 for no effect and ±100 for the full control effect
CHX counter = counter-screen hit for Shiga toxin inhibitors, cycloheximide | 300,000 tested, 12% active | cell reporter, cycloheximide protein synthesis inhibition counterscreen | AID 2314 | max response, %; in the data active = max response mostly above about 13%, no sharp cut-off; inactive = mostly below about 14%; note: read at 38.3 µM for the half of the compounds with a filed dose; 0% is about no effect
* marks the source's active call; other numbers are inactive results; i = inactive; u = inconclusive; x = no result given; + = active, no number; [ ] = dose if it differs, or a comment. This excerpt belongs to a sample that is enriched for hits.

SMILES	VACV Venus inh	VACV mCherry inh	Shiga toxin inh	Lassa entry inh	MARV entry inh	CHX counter
Cc1nnc(SCc2ccccc2CSc2nnc(C)s2)s1	1%	i	-10	-4%	u	49*
CCCc1nnc(NC(=O)C2CCCO2)s1 (centres undefined)	x	x	52	11%	u	25*
Cc1cccc(CC(C)NC(=O)c2cc(COc3ccc(F)cc3F)on2)n1 (centres undefined)	x	x	45*	x	x	49*
S=C(N/N=C/c1ccc2ncccc2c1)Nc1ccccc1	11µM*	7.9µM*	66*	x	x	35*
CCc1ccc(NC(=O)C2CCCN(S(=O)(=O)c3cccc4nonc34)C2)cc1 (centres undefined)	-10%	-12%	x	u	-6%[46.1 µM]	x
O=C(OCc1ccc(Cl)c(Cl)c1)c1cccnc1Cl	-5%	7%	25	7%	9%[46.1 µM]	23*
Cc1nc(N)nc(COc2ccccc2)n1	-18%	-11%	46*	-2%	u	37*
O=C(/C=C/c1cccs1)Nc1nncs1	x	x	54*	x	x	34*
CCOC(=O)c1nnc2cc(-c3ccccc3)nn2c1C	u	x	11	-22%	u	28*
Cc1ccccc1CC(=O)Nc1ccc(C(=O)N2CCCC2)cc1	x	x	46	x	x	25*
CCN(CC)CCn1c(NC(=O)c2ccccc2O)nc2ccccc21	x	x	x	x	x	26*
O=S(=O)(Nc1cccc(-c2nc3cccnc3s2)c1)c1ccc2c(c1)OCCO2	-21%	-4%	33	x	x	-2
Cc1ccc(C)c(NC(=O)CN(C)S(=O)(=O)c2ccc3c(c2)CCC(=O)N3)c1	6%	-4%	x	0%[46.1 µM]	0%[46.1 µM]	x
CCOC(=O)Cn1nnnc1C(C(C)C)N(Cc1cc2c(C)cc(C)cc2[nH]c1=O)C1CCCC1 (centres undefined)	-16%	x	-6	u	8.9µM*	3
Cc1cc(Br)c(S(=O)(=O)NCc2cccnc2)cc1C	x	x	-25	x	x	-1
CC(=O)c1ccc(NC(=O)Nc2cccc(Cl)c2)cc1	-24%	-8%	61*	-2%	-27%[46.1 µM]	37*
Cc1cccc(C(=O)N2CCc3cc(-c4csc(NC(=O)CN5CCCC5)n4)ccc32)c1	-17%	-18%	9	x	u	9
O=C(NCCNC(=O)c1cccnc1)c1cccnc1	-5%	-8%	x	x	x	x
Cc1ccc(/C=C2\SC(=S)N(CCCC(=O)Nc3ccccn3)C2=O)cc1	-6%	i	-27	2.2µM*	u	-5
COC(=O)[C@@]1(C=C2c3ccc(F)cc3[C@@H](OC)[C@@H]2C)[C@@H]2CC=C[C@@H]21	x	x	x	x	0%[14.2 µM]	x
CCOC(=O)NC(=S)Nc1ccc(C(C)(C)C)cc1	-4%[7.34 µM]	-2%[7.34 µM]	80*	13%	0%[46.1 µM]	33*
O=C(O)c1ccc(N/N=C/c2cccc(C(F)(F)F)c2)cc1	x	x	84*	x	x	55*
CCOc1ccc(C(=O)O/N=C(\N)c2ccccn2)cc1OCC	x	x	85*	x	x	52*
Cc1cnc(-n2ncc(C(=O)NCCN3CCOCC3)c2C2CC2)nc1-c1cccs1	-17%	-2%	x	x	x	x
CC(=O)c1sc(N/N=C\c2ccc(Br)cc2)nc1C	u	-25%	+	u	-1%	72*
SMILES	VACV Venus inh	VACV mCherry inh	Shiga toxin inh	Lassa entry inh	MARV entry inh	CHX counter
Cc1cc(Nc2ccccc2)n(-c2ccc(C(=O)O)cc2)n1	1%	i	-10	7%[46.1 µM]	1%[46.1 µM]	-1
CC(=O)c1cccc(NC(=O)c2c(N3CCCC3=O)c3cc(F)ccc3n2C)c1	1%	1%	x	-12%[46.1 µM]	x	x
CCOc1ccc(N(CC)C(=O)c2cc3c(s2)-c2ccc(Cl)cc2SC3)cc1	-10%	71%	x	u	9%[46.1 µM]	x
COc1ccc(-c2nc(CN3CCN(c4ncnc5ccccc45)CC3)c(C)o2)c(OC)c1	x	x	17	u	15µM*	-4
CCc1nn(CC(=O)NC(C)CC)c(=O)c2cc3occc3n12 (centres undefined)	7%	-11%	x	11%[46.1 µM]	0%[46.1 µM]	x
O=c1[nH]c(SCc2ccccc2)nc2c1cnn2-c1ccc(F)cc1	-2%	i	-3	x	x	-2
Cc1cc2nc(-c3ccc(SCC(=O)Nc4nccs4)nc3)[nH]c2cc1C	-8%	-16%	15	u	22%	39*
COC(=O)C/C=C/[C@@H](C)[C@@H](/C=N/OC[C@@H](O)COCc1ccco1)NS(=O)(=O)c1ccc(C)cc1	x	x	x	x	21%[14.2 µM]	x
COc1ccc(CC(=O)Nc2cc(-c3cn4cccnc4n3)ccc2OC)cc1	-3%	-7%	x	21%[46.1 µM]	x	x
COc1cc(C(=O)Nc2ccc3ccccc3c2)cc(OC)c1OC	-20%	-3%	26	-11%[46.1 µM]	1.4µM*	14*
Oc1cc(-c2nc3ccccc3s2)cc2c1OCCN(Cc1cccn1-c1nccs1)C2	-9%	-16%	x	x	x	x
O=C(Nc1ccncc1)Nc1ccc(F)c(Cl)c1	u	u	30	x	x	15
O=C1CCCc2cc(S(=O)(=O)N3CCCC(C(=O)Nc4ccc(F)c(Cl)c4)C3)ccc2N1 (centres undefined)	0%	-7%	x	-27%[46.1 µM]	x	x
COc1ccc(/C(N)=N/OC(=O)c2ccc(C)c([N+](=O)[O-])c2)cc1OC	8%	x	-1	5%	14%	-3
CC(C)(O)C#Cc1ccc(C(=O)NCc2cccs2)s1	6%	-4%	33	16%	20%	26*
COc1ccc(-c2nc(C#N)c(NCc3ccco3)o2)cc1	x	x	73*	x	x	28*
O=C(Nc1ccc(NC(=O)C2CC2)nc1)c1cccc(F)c1	-14%	-16%	59*	-1%	27%	47*
COc1ccc(N2CCN(Cc3cccn3-c3nnc(N4CCN(C5CCCCC5)CC4)s3)CC2)cc1	-12%	-15%	x	u	x	x
Cc1ccc(C2=Nc3ccccc3N(C(=O)c3ccccc3)C(C)C2)cc1 (centres undefined)	-12%	-11%	-6	u	-26%	-1
CCOC(=O)N1CCN(c2ccc(C(=O)c3ccccc3)cc2F)CC1	-22%	-6%	77*	u	-9%	29*
Cc1ccc(C(=O)NNC(=O)/C=C\C(=O)O)cc1	-19%	-12%	70*	u	0%[46.1 µM]	42*
CNc1nc(-c2ccc3c(c2)CCN3C(=O)c2cccc(F)c2)cs1	x	x	59*	x	x	44*
COC(=O)N1C(=O)[C@](c2ccccc2)(C2CCCC2)N1C(=O)OC	-28%	-27%	14	x	x	19*
CCOc1ccc(N2CC(NC(=O)C3CCCC3)CC2=O)cc1 (centres undefined)	-4%	4%	x	8%[46.1 µM]	x	x
C[C@@H]1O[C@@H](O[C@@H]2C=C3CCC4C(CC[C@]5(C)[C@@H](c6ccc(=O)oc6)CC[C@]45O)[C@@]3(C)CC2)[C@H](O)[C@H](O)[C@H]1O (some centres undefined)	0.63µM*	u	x	x	x	x
